Experimental findings from PMC7862700, “An all-to-all approach to the identification of sequence-specific readers for epigenetic DNA modifications on cytosine” are described below.

Common to all, as to assay: DAPPL (digital affinity profiling via proximity ligation, sequencing); 10 mM Tris-HCl pH 7.5, 50 mM NaCl, 1 mM DTT, 4% glycerol, room temperature, 30 min; GST-TFs on glutathione beads, 16-mer random dsDNA library, 0.1% formaldehyde crosslink after washing; high values mean tight binding
What all share (conditions): protein: recombinant; tags: N-terminal GST; dsDNA, one strand shown

The target in one test is T1, ELK1 (Homo sapiens, UniProt P19419 1-428).
T1 sequence: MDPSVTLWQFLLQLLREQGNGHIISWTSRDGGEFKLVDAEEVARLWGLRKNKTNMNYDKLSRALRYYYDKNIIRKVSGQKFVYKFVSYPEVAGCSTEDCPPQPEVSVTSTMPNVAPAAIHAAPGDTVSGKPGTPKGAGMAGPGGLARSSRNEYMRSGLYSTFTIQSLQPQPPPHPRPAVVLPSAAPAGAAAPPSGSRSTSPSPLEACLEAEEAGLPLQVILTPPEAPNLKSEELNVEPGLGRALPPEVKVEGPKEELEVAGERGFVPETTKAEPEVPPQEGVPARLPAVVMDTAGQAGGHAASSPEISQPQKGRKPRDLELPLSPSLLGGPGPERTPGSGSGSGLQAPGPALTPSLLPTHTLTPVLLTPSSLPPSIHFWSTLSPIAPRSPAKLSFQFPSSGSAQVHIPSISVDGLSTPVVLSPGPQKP
The method in brief: (§1)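 A tag-only sample was pooled with DNA-barcoded human transcription factors that had been expressed in yeast as GST fusions and captured on glutathione beads. The pools were incubated for 30 min at room temperature with 200 nmole of a random double-stranded 16-mer DNA library in Tris/NaCl/DTT/glycerol buffer, then washed, crosslinked with 0.1% formaldehyde, proximity-ligated (BsaI/T4 ligase, 1 h, 37 °C), PCR-amplified and sequenced on an Illumina NextSeq500. Binding signal is each hexamer's read frequency for a factor divided by its frequency for the tag-only sample.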

The next test concerns the target T2, GABPA (Homo sapiens, UniProt Q06546 1-454).
T2 sequence: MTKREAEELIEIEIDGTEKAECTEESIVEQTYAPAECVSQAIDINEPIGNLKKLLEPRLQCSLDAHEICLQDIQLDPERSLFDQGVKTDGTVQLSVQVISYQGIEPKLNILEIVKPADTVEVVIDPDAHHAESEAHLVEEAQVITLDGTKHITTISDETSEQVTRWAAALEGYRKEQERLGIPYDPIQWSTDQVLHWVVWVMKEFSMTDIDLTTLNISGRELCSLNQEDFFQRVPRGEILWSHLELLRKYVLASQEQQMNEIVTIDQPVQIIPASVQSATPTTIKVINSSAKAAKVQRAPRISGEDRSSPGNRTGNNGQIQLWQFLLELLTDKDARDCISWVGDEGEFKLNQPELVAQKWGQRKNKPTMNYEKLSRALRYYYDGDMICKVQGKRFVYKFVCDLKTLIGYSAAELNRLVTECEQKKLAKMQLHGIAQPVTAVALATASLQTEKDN
Put shortly:
as §1

The target in a further test is T3, ERG (Homo sapiens, UniProt P11308 1-479).
T3 sequence: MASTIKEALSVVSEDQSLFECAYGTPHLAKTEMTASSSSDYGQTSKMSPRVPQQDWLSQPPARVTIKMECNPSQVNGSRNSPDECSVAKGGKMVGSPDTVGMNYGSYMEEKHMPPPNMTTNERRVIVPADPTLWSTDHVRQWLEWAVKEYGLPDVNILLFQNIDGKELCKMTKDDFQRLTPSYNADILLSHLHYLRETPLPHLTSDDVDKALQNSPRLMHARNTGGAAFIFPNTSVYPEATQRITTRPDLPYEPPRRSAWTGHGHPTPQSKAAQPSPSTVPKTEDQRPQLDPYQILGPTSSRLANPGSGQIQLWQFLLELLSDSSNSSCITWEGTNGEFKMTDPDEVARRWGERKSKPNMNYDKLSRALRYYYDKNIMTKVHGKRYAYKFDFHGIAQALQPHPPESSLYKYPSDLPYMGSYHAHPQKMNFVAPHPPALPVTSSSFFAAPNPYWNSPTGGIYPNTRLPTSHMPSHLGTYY
Put shortly: as §1

A further test addresses ELF1 (Homo sapiens, UniProt P32519 1-619). The method in brief:
as §1

For the next test, the target named is T4, ELK3 (Homo sapiens, UniProt P41970 1-407).
T4 sequence: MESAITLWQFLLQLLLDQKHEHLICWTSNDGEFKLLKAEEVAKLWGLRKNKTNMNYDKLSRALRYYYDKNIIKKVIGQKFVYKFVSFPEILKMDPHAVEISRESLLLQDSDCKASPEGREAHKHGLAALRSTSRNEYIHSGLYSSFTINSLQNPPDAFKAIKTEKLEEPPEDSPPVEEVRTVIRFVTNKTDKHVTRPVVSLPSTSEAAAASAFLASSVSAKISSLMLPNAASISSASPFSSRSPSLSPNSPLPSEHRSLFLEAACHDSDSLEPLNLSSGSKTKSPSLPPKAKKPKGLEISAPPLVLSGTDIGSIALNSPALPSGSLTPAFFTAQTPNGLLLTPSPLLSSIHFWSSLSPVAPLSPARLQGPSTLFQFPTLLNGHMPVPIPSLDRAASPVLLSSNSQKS
Put shortly: as §1

The next test has as its target T5, SPIC (Homo sapiens, UniProt Q8N5J4 1-248).
T5 sequence: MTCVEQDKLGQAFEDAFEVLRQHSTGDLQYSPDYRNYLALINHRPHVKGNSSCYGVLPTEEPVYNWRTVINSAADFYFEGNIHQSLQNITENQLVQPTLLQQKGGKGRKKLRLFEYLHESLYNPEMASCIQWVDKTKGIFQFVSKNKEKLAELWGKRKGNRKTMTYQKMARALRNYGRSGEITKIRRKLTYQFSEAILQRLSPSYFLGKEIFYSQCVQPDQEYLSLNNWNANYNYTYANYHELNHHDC
Put shortly: as §1

Another test has as its target T6, ELK4 (Homo sapiens, UniProt P28324-2 1-405).
T6 sequence: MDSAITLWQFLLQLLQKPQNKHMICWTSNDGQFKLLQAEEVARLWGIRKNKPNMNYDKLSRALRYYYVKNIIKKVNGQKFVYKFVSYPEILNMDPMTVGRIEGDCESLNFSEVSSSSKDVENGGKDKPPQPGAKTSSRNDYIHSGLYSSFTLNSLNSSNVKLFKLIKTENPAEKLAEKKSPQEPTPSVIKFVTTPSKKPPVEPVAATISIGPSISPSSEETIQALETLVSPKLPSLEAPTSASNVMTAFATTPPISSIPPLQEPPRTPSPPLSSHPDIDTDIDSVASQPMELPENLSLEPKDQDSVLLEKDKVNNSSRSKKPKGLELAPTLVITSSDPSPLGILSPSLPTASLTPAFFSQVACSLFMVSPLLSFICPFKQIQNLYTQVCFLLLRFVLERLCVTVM
Put shortly: as §1

Another test deals with T7, ERF (Homo sapiens, UniProt P50548 1-548).
T7 sequence: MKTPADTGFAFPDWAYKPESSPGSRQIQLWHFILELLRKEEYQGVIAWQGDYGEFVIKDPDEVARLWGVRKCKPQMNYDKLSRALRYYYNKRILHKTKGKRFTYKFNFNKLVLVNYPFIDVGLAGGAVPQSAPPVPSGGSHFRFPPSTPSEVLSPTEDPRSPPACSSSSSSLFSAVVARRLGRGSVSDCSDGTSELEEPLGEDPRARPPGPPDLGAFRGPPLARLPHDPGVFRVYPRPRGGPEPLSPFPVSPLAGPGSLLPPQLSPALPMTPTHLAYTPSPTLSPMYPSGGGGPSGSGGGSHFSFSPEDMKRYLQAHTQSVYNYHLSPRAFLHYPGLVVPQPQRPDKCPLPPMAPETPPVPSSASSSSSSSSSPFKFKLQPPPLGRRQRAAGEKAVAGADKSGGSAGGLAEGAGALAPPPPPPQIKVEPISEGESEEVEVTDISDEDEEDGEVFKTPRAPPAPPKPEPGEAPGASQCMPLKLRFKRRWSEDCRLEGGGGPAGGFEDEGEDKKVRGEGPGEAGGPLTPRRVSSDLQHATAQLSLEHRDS
The method in brief:
as §1

For another test, the target named is T8, ETV3L (Homo sapiens, UniProt Q6ZN32 1-361).
T8 sequence: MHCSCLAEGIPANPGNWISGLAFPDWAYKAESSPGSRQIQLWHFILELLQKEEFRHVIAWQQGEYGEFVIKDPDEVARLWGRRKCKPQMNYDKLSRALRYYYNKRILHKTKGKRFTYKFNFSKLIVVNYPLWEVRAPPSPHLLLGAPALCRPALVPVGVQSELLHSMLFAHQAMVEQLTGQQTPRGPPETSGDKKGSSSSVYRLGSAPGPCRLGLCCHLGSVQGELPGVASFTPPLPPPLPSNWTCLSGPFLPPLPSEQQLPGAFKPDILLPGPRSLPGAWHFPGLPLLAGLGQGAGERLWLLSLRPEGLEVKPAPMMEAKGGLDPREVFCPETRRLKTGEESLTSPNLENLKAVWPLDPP
Put shortly: as §1

The target of a further test is T9, ETS2 (Homo sapiens, UniProt P15036 1-469).
T9 sequence: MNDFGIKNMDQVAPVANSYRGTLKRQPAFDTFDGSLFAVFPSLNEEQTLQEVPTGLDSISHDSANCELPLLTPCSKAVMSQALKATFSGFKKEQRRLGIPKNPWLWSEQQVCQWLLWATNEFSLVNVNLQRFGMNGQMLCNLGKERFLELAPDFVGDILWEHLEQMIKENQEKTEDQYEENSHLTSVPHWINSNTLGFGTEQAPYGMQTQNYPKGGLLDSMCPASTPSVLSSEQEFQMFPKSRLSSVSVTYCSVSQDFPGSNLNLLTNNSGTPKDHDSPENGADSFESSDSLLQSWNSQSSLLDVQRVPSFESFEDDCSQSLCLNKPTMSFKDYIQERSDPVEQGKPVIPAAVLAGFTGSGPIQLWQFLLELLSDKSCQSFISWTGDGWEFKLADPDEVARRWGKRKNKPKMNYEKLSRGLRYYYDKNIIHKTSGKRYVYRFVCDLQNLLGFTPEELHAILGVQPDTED
The method in brief: as §1

The target of a further test is T10, ETV3 (Homo sapiens, UniProt P41162-2 1-143).
T10 sequence: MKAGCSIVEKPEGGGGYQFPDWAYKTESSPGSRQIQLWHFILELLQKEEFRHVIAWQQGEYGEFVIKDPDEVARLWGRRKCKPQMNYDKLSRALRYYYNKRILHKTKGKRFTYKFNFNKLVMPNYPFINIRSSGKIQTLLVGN
The method in brief: as §1

A further test deals with ETV6 (Homo sapiens, UniProt P41212 1-452). Put shortly: as §1
Sequence of ETV6 (P41212 whole entry): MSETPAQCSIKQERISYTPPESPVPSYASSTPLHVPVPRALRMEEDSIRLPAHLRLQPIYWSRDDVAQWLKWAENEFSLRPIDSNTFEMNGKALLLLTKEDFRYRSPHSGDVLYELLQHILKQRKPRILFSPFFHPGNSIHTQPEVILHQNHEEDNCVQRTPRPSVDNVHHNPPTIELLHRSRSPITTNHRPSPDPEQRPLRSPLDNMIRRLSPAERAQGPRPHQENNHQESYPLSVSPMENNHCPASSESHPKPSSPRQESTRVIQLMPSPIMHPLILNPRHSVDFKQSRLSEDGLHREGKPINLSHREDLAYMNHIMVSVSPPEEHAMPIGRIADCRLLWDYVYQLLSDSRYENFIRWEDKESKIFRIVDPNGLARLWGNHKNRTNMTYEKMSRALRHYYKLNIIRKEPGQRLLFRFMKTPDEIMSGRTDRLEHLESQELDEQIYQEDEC

Sequence of ELF1 (P32519 whole entry): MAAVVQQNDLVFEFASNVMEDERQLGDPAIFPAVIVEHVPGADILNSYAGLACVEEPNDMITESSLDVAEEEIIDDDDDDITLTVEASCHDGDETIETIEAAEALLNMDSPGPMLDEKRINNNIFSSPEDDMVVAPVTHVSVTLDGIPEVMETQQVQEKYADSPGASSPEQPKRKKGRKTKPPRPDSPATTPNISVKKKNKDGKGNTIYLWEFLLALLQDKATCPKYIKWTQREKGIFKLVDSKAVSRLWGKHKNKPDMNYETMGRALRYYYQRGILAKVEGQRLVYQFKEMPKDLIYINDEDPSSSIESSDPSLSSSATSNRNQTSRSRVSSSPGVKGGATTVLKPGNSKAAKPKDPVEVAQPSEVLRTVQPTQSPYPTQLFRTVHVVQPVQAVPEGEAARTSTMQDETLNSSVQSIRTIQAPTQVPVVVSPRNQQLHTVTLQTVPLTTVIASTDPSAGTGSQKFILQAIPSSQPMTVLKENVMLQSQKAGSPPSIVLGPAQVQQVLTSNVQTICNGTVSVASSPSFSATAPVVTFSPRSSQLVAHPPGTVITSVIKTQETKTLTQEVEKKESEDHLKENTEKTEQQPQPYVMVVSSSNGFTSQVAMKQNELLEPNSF

Turning to AGTCTC, the binding signal is 1.02 fold enrichment (6-mer frequency, TF over GST control) in the test with ELK1; 1.01 fold enrichment (6-mer frequency, TF over GST control) in the test with GABPA; 1.06 fold enrichment (6-mer frequency, TF over GST control) with ERG; 1.05 fold enrichment (6-mer frequency, TF over GST control) with ELF1; 1.03 fold enrichment (6-mer frequency, TF over GST control) in the test with ELK3; 1.1 fold enrichment (6-mer frequency, TF over GST control) in the test with SPIC. Further, the binding signal was 1.05 fold enrichment (6-mer frequency, TF over GST control) with ELK4; 1.04 fold enrichment (6-mer frequency, TF over GST control) with ERF; 1.06 fold enrichment (6-mer frequency, TF over GST control) in the test with ETV3L; 1.05 fold enrichment (6-mer frequency, TF over GST control) with ETS2; 1.09 fold enrichment (6-mer frequency, TF over GST control) in the test with ETV3; 1.04 fold enrichment (6-mer frequency, TF over GST control) in the test with ETV6.
